Results as given in the supplement of paper PMC10849652.
About 8,800 targets were measured; listed, in parts, are those with a hit and a random draw of the rest. About 0.5% of all pairs of compound and target were hits.

Columns and labels:
Experiment in all cases: log2 fold change, soluble protein after heating vs DMSO (PISA); higher = thermal stabilisation; K562 lysate, 10 uM; active = over 0.2 and 3.5 SD of the protein, either way, in both replicates (recomputed)
dasatinib = compound: Cc1nc(Nc2ncc(C(=O)Nc3c(C)cccc3Cl)s2)cc(N2CCN(CCO)CC2)n1 [dasatinib]
In short: (§1)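 To prepare the extract, K562 pellets were dounce-homogenised in PBS pH 7.4 with 1 mM MgCl2, giving crude material at 1 mg/mL protein. This was treated with 10 μM compound for 30 min, then heated in aliquots for 3 min over 48°C-58°C before pooling and addition of NP-40 to 0.5% at 4°C. Centrifugation at 21,000xg for 90 min left soluble protein in the supernatant, which TMTpro 16plex LC-MS/MS quantified with equalised channel sums. Results are log-two fold changes in thermal stability compared with solvent controls, from duplicates.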

[1] = compound: Cn1cc(-c2ccc3c(c2)CCN3C(=O)Cc2cccc(C(F)(F)F)c2)c2c(N)ncnc21
In short: as §1

quisinostat = compound: Cn1cc(CNCC2CCN(c3ncc(C(=O)NO)cn3)CC2)c2ccccc21 [quisinostat]
In short: as §1

[2] = compound: NC(=O)Nc1cc(-c2cccc(F)c2)sc1C(=O)N[C@H]1CCCNC1
In short: as §1

[3] = compound: NC(=O)c1cnc(N[C@@H]2CCCC[C@@H]2N)nc1Nc1cccc(-n2nccn2)c1
In short: as §1

[4] = compound: O=C1NC(=O)C(c2cnc3ccccn23)=C1c1cn2c3c(cc(F)cc13)CN(C(=O)N1CCCCC1)CC2
In short: as §1

[5] = compound: NCC(=O)Nc1ccc(-n2nc(C(F)(F)F)cc2-c2ccc3c(ccc4ccccc43)c2)cc1
In short: as §1

[6] = compound: NC1(c2ccc(-c3nc4ccn5c(=O)[nH]nc5c4cc3-c3ccccc3)cc2)CCC1
In short: as §1

vorinostat = compound: O=C(CCCCCCC(=O)Nc1ccccc1)NO [vorinostat]
In short: as §1

silmitasertib = compound: O=C(O)c1ccc2c(c1)nc(Nc1cccc(Cl)c1)c1ccncc12 [silmitasertib]
In short: as §1

entospletinib = compound: c1cn2cc(-c3ccc4cn[nH]c4c3)nc(Nc3ccc(N4CCOCC4)cc3)c2n1 [entospletinib]
In short: as §1

nilotinib = compound: Cc1cn(-c2cc(NC(=O)c3ccc(C)c(Nc4nccc(-c5cccnc5)n4)c3)cc(C(F)(F)F)c2)cn1 [nilotinib]
In short: as §1

[7] = compound: Cc1nc(Nc2n[nH]c3c2CN(C(=O)N[C@H](CN(C)C)c2ccccc2)C3(C)C)c2sccc2n1
In short: as §1

[8] = compound: Cc1ncc(-c2ccnc(Nc3ccc(S(C)(=O)=O)cc3)n2)n1C(C)C
In short: as §1

tipifarnib = compound: Cn1cncc1[C@@](N)(c1ccc(Cl)cc1)c1ccc2c(c1)c(-c1cccc(Cl)c1)cc(=O)n2C [tipifarnib]
In short: as §1

Measured: log2 fold change

TNIK isoform 5 (UniProt Q9UKE5)
active: [2] 0.539
inactive: dasatinib 0.187 | [1] 0.019 | quisinostat -0.218 | [3] 0.019 | [4] -0.134

TFPI isoform 2 (UniProt P10646)
inactive: quisinostat -0.087 | [2] 0.082 | [5] 0.184 | [4] 0.019

TBC1D20 isoform 3 (UniProt Q96BZ9)
inactive: dasatinib 0.027 | [1] -0.053 | quisinostat -0.021 | [2] 0.067 | [3] -0.072 | [6] -0.006 | [5] -0.118 | vorinostat 0.088 | silmitasertib -0.013 | [4] 0.058 | entospletinib 0.02

TPM3 isoform 3 (UniProt P06753)
UniProt P06753, sequence (P06753 whole entry, looked up): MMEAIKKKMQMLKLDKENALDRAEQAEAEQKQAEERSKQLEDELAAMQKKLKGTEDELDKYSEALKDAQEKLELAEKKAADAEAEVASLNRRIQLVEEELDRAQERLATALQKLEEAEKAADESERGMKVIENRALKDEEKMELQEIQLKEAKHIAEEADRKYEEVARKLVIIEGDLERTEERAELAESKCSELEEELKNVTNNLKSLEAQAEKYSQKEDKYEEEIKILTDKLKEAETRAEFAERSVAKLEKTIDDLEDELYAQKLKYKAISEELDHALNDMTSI
inactive: dasatinib 0.05 | [1] 0.106 | quisinostat 0.112 | [2] -0.09 | [3] 0.001 | [6] -0.035 | [5] -0.111 | vorinostat 0.048 | silmitasertib -0.047 | [4] -0.15 | entospletinib -0.024

TMSB4X (UniProt P62328)
UniProt P62328, sequence (P62328 whole entry, looked up): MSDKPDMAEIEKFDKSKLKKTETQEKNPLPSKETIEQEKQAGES
inactive: nilotinib -0.105 | [7] -0.107 | [8] 0.115 | quisinostat -0.024 | tipifarnib -0.071 | [2] 0.263 | [3] -0.027 | [6] 0 | vorinostat 0.103 | silmitasertib -0.076 | [4] 0.219 | entospletinib -0.158

TMC1 (UniProt Q8TDI8)
active: quisinostat -0.552
inactive: nilotinib -0.073 | [7] -0.049 | [8] -0.28 | tipifarnib 0.015 | [2] -0.058 | [3] -0.006 | [6] 0 | [5] 0.015 | vorinostat -0.121 | silmitasertib 0.02 | [4] -0.337 | entospletinib 0.012

TENM4 (UniProt Q6N022)
inactive: quisinostat -0.13 | [2] 0.033 | [3] -0.081 | [4] 0.143

TRPM4 (UniProt Q8TD43)
inactive: dasatinib -0.02 | [1] -0.099 | quisinostat -0.01 | [2] 0.111 | [6] 0.089 | vorinostat 0.161 | silmitasertib -0.091 | [4] -0.078

TPD52L2 isoform 3 (UniProt O43399)
inactive: nilotinib 0.055 | [7] 0.035 | [8] 0.008 | tipifarnib 0.134 | [6] 0.074 | vorinostat 0.258 | silmitasertib -0.058

TXNRD2 isoform 3 (UniProt Q9NNW7)
UniProt Q9NNW7, sequence (Q9NNW7 whole entry, looked up): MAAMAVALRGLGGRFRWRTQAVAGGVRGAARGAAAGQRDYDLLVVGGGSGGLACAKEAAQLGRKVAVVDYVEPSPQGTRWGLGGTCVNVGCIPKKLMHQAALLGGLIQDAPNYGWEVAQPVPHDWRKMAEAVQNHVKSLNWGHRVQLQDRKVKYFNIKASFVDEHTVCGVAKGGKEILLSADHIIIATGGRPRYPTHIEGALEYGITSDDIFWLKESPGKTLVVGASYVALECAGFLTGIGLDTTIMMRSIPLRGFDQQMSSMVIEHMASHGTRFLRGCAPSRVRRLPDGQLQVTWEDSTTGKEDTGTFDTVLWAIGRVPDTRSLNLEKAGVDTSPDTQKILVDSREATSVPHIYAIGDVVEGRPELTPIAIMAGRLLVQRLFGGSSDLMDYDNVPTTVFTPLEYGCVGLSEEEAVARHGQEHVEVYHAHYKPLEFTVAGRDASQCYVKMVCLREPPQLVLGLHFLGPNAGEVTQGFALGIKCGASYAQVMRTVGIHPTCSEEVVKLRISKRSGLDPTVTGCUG
active: vorinostat -0.94
inactive: [6] -0.228 | silmitasertib -0.194

UBAP2L isoform 1 (UniProt Q14157)
UniProt Q14157, sequence (Q14157 whole entry, looked up): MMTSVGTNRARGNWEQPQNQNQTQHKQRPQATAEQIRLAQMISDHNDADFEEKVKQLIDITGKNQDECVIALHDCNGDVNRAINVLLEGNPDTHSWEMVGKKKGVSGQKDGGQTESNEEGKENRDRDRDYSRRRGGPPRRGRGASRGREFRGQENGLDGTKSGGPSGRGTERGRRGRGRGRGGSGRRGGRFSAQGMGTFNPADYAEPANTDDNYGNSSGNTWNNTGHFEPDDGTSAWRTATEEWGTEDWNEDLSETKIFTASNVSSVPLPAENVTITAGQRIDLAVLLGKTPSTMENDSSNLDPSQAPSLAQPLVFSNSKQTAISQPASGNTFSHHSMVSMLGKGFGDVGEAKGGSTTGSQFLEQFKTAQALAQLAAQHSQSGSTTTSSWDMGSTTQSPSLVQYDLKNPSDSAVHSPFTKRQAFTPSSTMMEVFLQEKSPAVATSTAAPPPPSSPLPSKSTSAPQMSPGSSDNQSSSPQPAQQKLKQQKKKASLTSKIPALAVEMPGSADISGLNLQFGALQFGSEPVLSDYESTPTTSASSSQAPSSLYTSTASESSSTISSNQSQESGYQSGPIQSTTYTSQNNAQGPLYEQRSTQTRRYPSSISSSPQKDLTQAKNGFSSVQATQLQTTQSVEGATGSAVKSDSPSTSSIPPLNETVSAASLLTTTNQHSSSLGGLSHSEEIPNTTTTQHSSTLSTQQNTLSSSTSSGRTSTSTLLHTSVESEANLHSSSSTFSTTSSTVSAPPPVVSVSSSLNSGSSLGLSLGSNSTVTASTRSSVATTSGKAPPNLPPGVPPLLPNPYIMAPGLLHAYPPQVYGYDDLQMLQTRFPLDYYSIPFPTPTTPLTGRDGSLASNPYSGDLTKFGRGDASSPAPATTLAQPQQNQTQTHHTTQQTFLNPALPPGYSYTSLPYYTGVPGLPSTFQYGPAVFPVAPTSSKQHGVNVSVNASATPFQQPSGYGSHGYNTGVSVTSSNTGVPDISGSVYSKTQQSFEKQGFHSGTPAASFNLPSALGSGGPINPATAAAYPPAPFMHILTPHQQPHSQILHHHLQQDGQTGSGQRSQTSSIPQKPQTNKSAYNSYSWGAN
inactive: nilotinib -0.03 | [7] -0.081 | [8] 0.09 | quisinostat 0.613 | tipifarnib -0.067 | [2] 0.081 | [4] 0.088

TGFBR1 isoform 2 (UniProt P36897)
UniProt P36897, sequence (P36897 whole entry, looked up): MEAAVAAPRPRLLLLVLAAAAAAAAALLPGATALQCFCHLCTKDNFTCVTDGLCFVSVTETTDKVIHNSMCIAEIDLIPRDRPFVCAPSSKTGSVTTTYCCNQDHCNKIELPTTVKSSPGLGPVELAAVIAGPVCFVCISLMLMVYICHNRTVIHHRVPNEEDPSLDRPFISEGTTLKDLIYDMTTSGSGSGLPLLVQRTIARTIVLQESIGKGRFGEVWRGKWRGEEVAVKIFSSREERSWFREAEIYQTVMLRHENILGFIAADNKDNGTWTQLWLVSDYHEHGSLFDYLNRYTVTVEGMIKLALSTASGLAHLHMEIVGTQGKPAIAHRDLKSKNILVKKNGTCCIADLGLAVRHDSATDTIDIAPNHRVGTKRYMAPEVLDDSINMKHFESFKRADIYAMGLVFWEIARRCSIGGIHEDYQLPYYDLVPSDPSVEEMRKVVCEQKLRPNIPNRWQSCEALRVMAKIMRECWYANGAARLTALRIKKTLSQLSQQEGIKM
inactive: [1] -0.03 | [6] -0.117 | vorinostat 0 | silmitasertib 0.076 | entospletinib -0.004

UCP2 (UniProt P55851)
UniProt P55851, sequence (P55851 whole entry, looked up): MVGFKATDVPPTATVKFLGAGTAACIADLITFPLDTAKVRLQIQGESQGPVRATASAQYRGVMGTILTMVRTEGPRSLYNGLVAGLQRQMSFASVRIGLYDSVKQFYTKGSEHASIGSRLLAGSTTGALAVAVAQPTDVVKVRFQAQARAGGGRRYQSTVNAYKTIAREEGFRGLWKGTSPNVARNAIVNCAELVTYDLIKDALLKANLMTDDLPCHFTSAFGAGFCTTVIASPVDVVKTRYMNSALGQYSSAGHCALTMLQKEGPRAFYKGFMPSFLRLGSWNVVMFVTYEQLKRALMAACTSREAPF
inactive: nilotinib 0.144 | [7] -0.186 | [8] -0.137 | quisinostat -0.022 | tipifarnib 0.142 | [2] 0.059 | [5] -0.12 | [4] 0.035

UBN1 (UniProt Q9NPG3)
inactive: dasatinib 0.208 | [1] 0.055 | quisinostat 0.114 | [2] -0.053 | [3] 0.001 | [5] 0.048 | [4] -0.463 | entospletinib -0.034

UBAP2L (UniProt F8W726)
inactive: quisinostat 0.11 | [2] 0.043 | [3] 0.099 | [5] 0.062 | [4] 0.021

TFPT (UniProt P0C1Z6)
inactive: dasatinib 0.009 | [1] 0.006 | [3] 0.023 | [6] -0.002 | vorinostat 0.289 | silmitasertib -0.18

TTLL12 (UniProt V9GY16)
inactive: quisinostat -0.436 | [2] -0.021 | [6] 0.039 | [5] 0.115 | vorinostat 0.076 | silmitasertib -0.298 | [4] 0.035 | entospletinib 0.103

TUBB6 (UniProt K7ES63)
inactive: nilotinib -0.051 | [7] 0.112 | [8] -0.155 | quisinostat -0.267 | tipifarnib 0.08 | [2] 0.049 | [3] 0.08 | [6] -0.008 | [5] -0.062 | vorinostat -0.414 | silmitasertib 0.013 | [4] -0.164 | entospletinib -0.11

TRIM3 (UniProt O75382)
UniProt O75382, sequence (O75382 whole entry, looked up): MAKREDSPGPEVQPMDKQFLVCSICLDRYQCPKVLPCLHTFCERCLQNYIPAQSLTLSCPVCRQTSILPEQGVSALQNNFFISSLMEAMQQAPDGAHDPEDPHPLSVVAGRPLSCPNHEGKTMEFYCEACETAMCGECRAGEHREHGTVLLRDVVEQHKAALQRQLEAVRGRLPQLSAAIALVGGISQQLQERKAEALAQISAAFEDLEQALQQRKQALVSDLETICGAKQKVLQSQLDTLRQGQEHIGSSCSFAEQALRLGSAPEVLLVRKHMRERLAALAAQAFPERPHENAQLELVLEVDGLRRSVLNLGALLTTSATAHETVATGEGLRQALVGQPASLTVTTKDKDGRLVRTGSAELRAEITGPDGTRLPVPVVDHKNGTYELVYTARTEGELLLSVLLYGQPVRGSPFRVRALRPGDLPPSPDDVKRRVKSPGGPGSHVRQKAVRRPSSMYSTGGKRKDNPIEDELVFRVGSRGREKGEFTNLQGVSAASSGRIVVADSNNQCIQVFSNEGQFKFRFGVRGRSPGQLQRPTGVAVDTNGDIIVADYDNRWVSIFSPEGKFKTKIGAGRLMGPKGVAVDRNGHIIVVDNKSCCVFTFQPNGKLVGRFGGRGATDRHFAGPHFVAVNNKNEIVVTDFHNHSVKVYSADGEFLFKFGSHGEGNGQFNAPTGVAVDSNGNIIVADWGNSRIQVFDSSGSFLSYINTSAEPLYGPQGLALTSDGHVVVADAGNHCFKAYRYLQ
inactive: [3] 0.623 | [6] 0.146 | [5] -0.304 | vorinostat -0.055 | silmitasertib -0.179 | entospletinib -0.056

TCF20 (UniProt Q9UGU0)
inactive: dasatinib 0.001 | [1] -0.057 | quisinostat 0.193 | [2] -0.006 | [3] 0.11 | [6] 0.068 | vorinostat -0.067 | silmitasertib 0.054 | [4] -0.056

TEC (UniProt P42680)
inactive: nilotinib -0.047 | [7] 0.099 | [8] 0.019 | tipifarnib 0.116 | [3] -0.039 | entospletinib 0.037
active: [5] -1.05

TLE3 (UniProt H0YL70)
inactive: dasatinib 0.077 | [1] 0.05

THAP9 (UniProt Q9H5L6)
inactive: dasatinib 0.025 | [1] -0.032 | quisinostat -0.455 | [2] 0.07 | [3] 0.179 | [5] 0.207 | [4] 0.09 | entospletinib 0.059

UCHL5 (UniProt Q5LJA9)
active: vorinostat -0.361
inactive: dasatinib -0.214 | [1] -0.075 | quisinostat -0.186 | [2] -0.024 | [3] 0.009 | [6] 0.006 | [5] -0.017 | silmitasertib 0.004 | [4] -0.086 | entospletinib -0.011

TMEM154 (UniProt Q6P9G4)
UniProt Q6P9G4, sequence (Q6P9G4 whole entry, looked up): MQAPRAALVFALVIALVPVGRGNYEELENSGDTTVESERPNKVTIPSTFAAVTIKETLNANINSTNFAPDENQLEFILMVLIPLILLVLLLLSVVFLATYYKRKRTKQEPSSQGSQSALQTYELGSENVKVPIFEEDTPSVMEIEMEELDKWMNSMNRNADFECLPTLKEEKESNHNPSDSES
inactive: dasatinib 0.058 | [1] 0.07 | quisinostat 0.103 | [2] -0.101 | [4] 0.008 | entospletinib -0.056

TMEM132A isoform 2 (UniProt Q24JP5)
UniProt Q24JP5, sequence (Q24JP5 whole entry, looked up): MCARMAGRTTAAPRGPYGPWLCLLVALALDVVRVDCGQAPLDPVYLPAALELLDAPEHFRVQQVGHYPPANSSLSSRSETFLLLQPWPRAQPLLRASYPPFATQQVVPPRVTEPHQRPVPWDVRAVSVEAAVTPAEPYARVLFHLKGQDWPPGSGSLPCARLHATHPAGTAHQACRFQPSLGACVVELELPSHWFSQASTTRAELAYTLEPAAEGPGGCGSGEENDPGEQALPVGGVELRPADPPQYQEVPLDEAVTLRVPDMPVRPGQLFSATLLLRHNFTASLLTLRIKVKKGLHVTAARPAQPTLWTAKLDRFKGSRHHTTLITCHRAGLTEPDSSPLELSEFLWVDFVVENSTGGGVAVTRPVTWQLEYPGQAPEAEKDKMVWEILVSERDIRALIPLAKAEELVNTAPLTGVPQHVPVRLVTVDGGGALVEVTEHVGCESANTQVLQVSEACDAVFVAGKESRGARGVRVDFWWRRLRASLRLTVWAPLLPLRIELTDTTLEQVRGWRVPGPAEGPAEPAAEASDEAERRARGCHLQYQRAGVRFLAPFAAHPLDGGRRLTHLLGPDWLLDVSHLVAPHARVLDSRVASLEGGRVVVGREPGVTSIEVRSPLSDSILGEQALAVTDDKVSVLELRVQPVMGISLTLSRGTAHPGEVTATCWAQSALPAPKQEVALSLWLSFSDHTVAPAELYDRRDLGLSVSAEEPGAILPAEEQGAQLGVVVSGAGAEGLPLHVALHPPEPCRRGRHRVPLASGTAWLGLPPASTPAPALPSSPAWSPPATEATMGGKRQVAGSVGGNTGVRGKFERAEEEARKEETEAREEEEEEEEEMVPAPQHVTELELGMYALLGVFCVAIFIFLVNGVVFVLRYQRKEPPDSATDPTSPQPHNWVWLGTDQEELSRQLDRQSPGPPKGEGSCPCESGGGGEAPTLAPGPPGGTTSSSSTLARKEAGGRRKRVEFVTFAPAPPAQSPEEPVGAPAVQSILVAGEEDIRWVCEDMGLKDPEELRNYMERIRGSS
inactive: quisinostat -0.022 | [2] 0.087 | [3] 0.724 | [6] -0.014 | vorinostat -0.156 | silmitasertib 0.351 | [4] 0.227 | entospletinib -0.089

TFAP4 (UniProt Q01664)
inactive: nilotinib 0.18 | [7] 0.155 | [8] 0 | quisinostat 0.006 | tipifarnib -0.066 | [2] -0.036 | [3] -0.218 | [6] -0.001 | [5] 0.005 | vorinostat 0.051 | silmitasertib -0.196 | [4] 0.01 | entospletinib -0.086

TUBB4A (UniProt M0QYM7)
inactive: nilotinib -0.029 | [7] -0.009 | [8] 0.039 | quisinostat -0.116 | tipifarnib 0.013 | [2] 0.107 | [3] -0.048 | [6] 0.126 | [5] 0.128 | vorinostat -0.431 | silmitasertib 0.01 | [4] -0.062 | entospletinib 0.032

TM2D3 (UniProt Q9BRN9)
UniProt Q9BRN9, sequence (Q9BRN9 whole entry, looked up): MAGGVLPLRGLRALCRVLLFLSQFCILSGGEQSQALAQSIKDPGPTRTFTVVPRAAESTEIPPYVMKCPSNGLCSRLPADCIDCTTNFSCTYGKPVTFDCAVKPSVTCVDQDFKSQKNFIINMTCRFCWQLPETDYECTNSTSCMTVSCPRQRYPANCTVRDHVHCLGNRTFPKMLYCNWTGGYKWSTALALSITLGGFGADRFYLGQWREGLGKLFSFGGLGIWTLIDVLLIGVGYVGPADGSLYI
inactive: [6] -0.09 | vorinostat 0.096 | silmitasertib 0.339 | entospletinib -0.184

UBR4 isoform 4 (UniProt Q5T4S7)
inactive: dasatinib -0.083 | [1] -0.158 | [3] -0.078 | [6] 0.049 | [5] -0.145 | silmitasertib -0.004 | entospletinib 0.205
active: vorinostat -0.792
